Results reported in paper PMC7826789 (International Journal of Molecular Sciences, 2021).

Legend:
Settings in all cases: Compound Concentration (nM):1000
HIPK2 = test system: HIPK2
HIPK3 = test system: HIPK3
HIPK4 = test system: HIPK4
HPK1 = test system: T1, HPK1
T1 construct: gene MAP4K1

HUNK = test system: HUNK
ICK = test system: ICK
IGF1R = test system: IGF1R
IKK-alpha = test system: T2, IKK-alpha
T2 construct: gene CHUK

IKK-beta = test system: T3, IKK-beta
T3 construct: gene IKBKB

IKK-epsilon = test system: T4, IKK-epsilon
T4 construct: gene IKBKE

INSRR = test system: INSRR
INSR = test system: INSR
IRAK1 = test system: IRAK1
IRAK3 = test system: IRAK3
IRAK4 = test system: IRAK4
ITK = test system: ITK
[1] = test system: JAK1(JH1domain-catalytic)
[2] = test system: JAK1(JH2domain-pseudokinase)
[3] = test system: JAK2(JH1domain-catalytic)
[4] = test system: JAK3(JH1domain-catalytic)
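Also: KINOMEscan scanMAX binding as percent activity remaining versus control; lower means stronger binding.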

| Structure (SMILES) | Percent Control (HIPK2) | Percent Control (HIPK3) | Percent Control (HIPK4) | Percent Control (HPK1) | Percent Control (HUNK) | Percent Control (ICK) | Percent Control (IGF1R) | Percent Control (IKK-alpha) | Percent Control (IKK-beta) | Percent Control (IKK-epsilon) | Percent Control (INSRR) | Percent Control (INSR) | Percent Control (IRAK1) | Percent Control (IRAK3) | Percent Control (IRAK4) | Percent Control (ITK) | Percent Control [1] | Percent Control [2] | Percent Control [3] | Percent Control [4] |
| --- | --- | --- | --- | --- | --- | --- | --- | --- | --- | --- | --- | --- | --- | --- | --- | --- | --- | --- | --- | --- |
| COc1cc(C)c(N(C)C(=O)CN(C)C)cc1Nc1nc(Nc2cccc(F)c2C(N)=O)c2cc[nH]c2n1 [GSK2219385] | 100% | 100% | 100% | 100% | 100% | 89% | 7.7% | 100% | 100% | 61% | 2.9% | 4.3% | 95% | 97% | 95% | 99% | 88% | 81% | 100% | 92% |
| COc1ccc(COc2ccc(Cc3cnc(N)nc3N)cc2OC)cc1 [GW632580X] | 94% | 100% | 100% | 100% | 72% | 99% | 91% | 94% | 100% | 86% | 100% | 69% | 99% | 100% | 95% | 89% | 100% | 89% | 92% | 77% |
| CN(C)CCNC(=O)Nc1ccc(N(C)c2ccnc(Nc3ccc(CS(C)(=O)=O)cc3)n2)cc1.Cl [GW830900A] | 94% | 81% | 85% | 30% | 55% | 70% | 100% | 100% | 97% | 100% | 99% | 75% | 59% | 31% | 80% | 83% | 100% | 33% | 30% | 40% |
| COc1ccc2cc(-c3c(-c4ccncc4)nc(-c4ccc(S(C)(=O)=O)cc4C)n3C)ccc2c1 [SB-633825] | 82% | 70% | 63% | 85% | 100% | 69% | 79% | 57% | 66% | 82% | 89% | 100% | 68% | 75% | 81% | 60% | 100% | 75% | 72% | 63% |
| CCS(=O)(=O)c1ccc(OC)c(Nc2ncc(-c3cccc(OC)c3)o2)c1 [GW580509X] | 56% | 45% | 18% | 88% | 100% | 100% | 100% | 100% | 100% | 100% | 100% | 95% | 90% | 100% | 100% | 100% | 100% | 97% | 94% | 62% |
| CC1=C(C(=O)Nc2ccc3[nH]ncc3c2)C(c2ccc3ccccc3c2)CC(=O)N1 (centres unmarked) [GSK270822A] | 76% | 79% | 100% | 87% | 91% | 84% | 85% | 69% | 72% | 87% | 100% | 100% | 72% | 67% | 100% | 75% | 82% | 90% | 9.6% | 3.4% |
| COc1cc(/C=N/Nc2ncnc3[nH]ncc23)ccc1O [GW578748X] | 19% | 16% | 85% | 80% | 100% | 75% | 100% | 14% | 33% | 81% | 100% | 94% | 31% | 100% | 61% | 100% | 100% | 0.6% | 47% | 47% |
| O=C(Nc1n[nH]c2nc(-c3ccc(O)cc3)c(Br)cc12)C1CC1 [SB-725317] | 36% | 30% | 100% | 86% | 100% | 1% | 100% | 100% | 100% | 84% | 100% | 100% | 56% | 100% | 89% | 100% | 60% | 63% | 24% | 6.9% |
| Cl.O=C(Nc1ccc(Oc2ccc3[nH]c(NC(=O)c4ccco4)nc3c2)cc1)Nc1cc(C(F)(F)F)ccc1F [GW683134A] | 100% | 100% | 16% | 44% | 63% | 100% | 100% | 24% | 88% | 100% | 100% | 88% | 91% | 100% | 89% | 97% | 100% | 90% | 94% | 87% |
| CCc1ccc(Oc2nccc(-c3c(-c4ccc(F)cc4)ncn3C3CCNCC3)n2)cc1 [SB-242719] | 92% | 100% | 100% | 54% | 86% | 100% | 97% | 99% | 100% | 56% | 100% | 77% | 95% | 95% | 88% | 100% | 95% | 100% | 90% | 100% |
